Bioassay records as filed in PubChem BioAssay.
NS1 inh: qHTS Assay for Inhibitors of Influenza NS1 Protein Function. Potency, µM (titrated, usually from 46.1 µM), for inactives: at the highest dose activity, positive = more growth. actives 0.4% (n = 270,000). AID 2326, 2010; calls by dose curve; further: actives are rising curves; nearly all actives have a fitted effect of over 50% in size
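Recovery from NS1-induced slow growth read by OD600 in budding yeast switched to galactose assay medium (pH 6.0, -URA) at 1:100 dilution. Compound 23 nl per well; the matching strain lacking NS1 serves as control.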
SARS PLpro yeast: qHTS of Yeast-based Assay for SARS-CoV PLP; actives 0.19% (n = 330,000); S. cerevisiae expressing SARS-CoV PLpro, growth rescue; Potency, µM (doses to about 32.9 µM), for the others: top-dose activity, positive = growth rescue, usual class: activators; calls by dose curve; further: 0% is about no effect; nearly all actives have a fitted effect of over 55% in size
Pf growth 48h: Primary qHTS for delayed death inhibitors of the malarial parasite plastid, 48 hour incubation | actives 5.9% (n = 310,000) | P. falciparum luciferase growth in erythrocytes, 48 h | Potency, µM (highest dose often 28.7 µM), for the others: at the top dose activity change, negative = inhibition, hits mostly inhibitors | AID 504832, 2011; further: on the % scale 0 is the no-effect control and ±100 the full control effect
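Growth was read as firefly luciferase luminescence after a 48 h, 37 C, 5% CO2 exposure of compounds to reporter-bearing P. falciparum cultures (0.1% parasitemia, 2% hematocrit final) in Albumax-supplemented RPMI 1640.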
Pf growth 96h: Primary qHTS for delayed death inhibitors of the malarial parasite plastid, 96 hour incubation | AID 504834, 2011 | P. falciparum luciferase reporter growth, 96 h | Potency, µM (top dose mostly 28.7 µM), inactives show at the highest dose activity change, negative = inhibition, usual class: inhibitors | actives 6.9% (n = 320,000); further: on the % scale 0 is the no-effect control and ±100 the full control effect
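96 h incubation, 37 C, 5% CO2, of luciferase-reporter P. falciparum-infected RBCs (2% hematocrit, 0.05% parasitemia final) with test compounds; endpoint luminescence.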
Starred values were filed as active, the others as inactive; ? = inconclusive; nt = not tested or not shown; [ ] = dose if it differs, or a comment. An excerpt weighted towards active compounds, which were near 10% of everything screened. Unless noted, the call rests on the fitted dose curve; in most records, active means well fitted inhibition curve with a large enough effect; inconclusive means small, poorly fitted or top-dose-only effect, or another doubt; inactive means no such curve, though single readings can be large or run the other way. Potency means the concentration at half of the fitted maximal effect.

SMILES | NS1 inh | SARS PLpro yeast | Pf growth 48h | Pf growth 96h
Cc1ccc(-n2nc(C)c3onc(C)c3c2=O)cc1 | 0% | 1% | 6% | 22%
COc1ccc(C(=O)c2cnc3ccccc3c2-c2ccccc2)cc1 | -41% | -3% | ? | ?
O=[N+]([O-])c1cccc(Nc2nc(Cl)nc(Cl)n2)c1 | nt | 1% | 49% | 12µM*
COc1cc(CCN2C(=O)c3cccc4cccc(c34)C2=O)c(S(=O)(=O)NCCCO)cc1OC | 5% | -12% | ? | 8.3µM*
O=C(CSc1nnc(Cn2nnc(-c3ccccc3)n2)n1-c1ccccc1)Nc1ccccc1 | -7% | -3% | ? | ?
NC(=O)[C@@H]1CCCNC1 | 6% | nt | nt | nt
COc1ccccc1N1CCN(C(=O)C2CCC(Cn3c(=S)[nH]c4ccccc4c3=O)CC2)CC1 (stereo unspecified) | -72% | 4% | 10µM* | 70%
O=S(=O)(c1ccsc1)N1CC=C(c2ccccc2)CC1 | -6% | 2% | -19% | -13%
O=C(Nc1ccc(OC(F)F)c(Cl)c1)[C@@H]1CCCN1C(=O)c1cccs1 | -3% | -30% | ? | 4.1µM*
Cc1ccc(-c2cnc3ccccc3n2)cc1C | -38% | 0% | 126% | ?
COc1cc(/C=N/NC(=O)C(Cc2c[nH]c3ccccc23)NC(=O)OCC(C)C)cc([N+](=O)[O-])c1O (stereo unspecified) | 25% | 10% | -30% | 12µM*
O=C(NCC1(O)CCCCC1)C1CCC(=O)N(Cc2cccc(C(F)(F)F)c2)C1 (stereo unspecified) | 5% | 12% | 13% | ?
O=C(Nc1ccc([N+](=O)[O-])cc1)Nc1ccc(OC(F)F)c(Cl)c1 | -24% | -123% | 1.9µM* | -15%
COC(=O)c1c(N)n(CCCN2CCOCC2)c2nc3ccccc3nc12 | -6% | 4% | ? | 9.3µM*
N#C/C(=C\Nc1ccccc1O)c1nc2ccccc2o1 | -39% | -87% | 1.7µM* | 10µM*
CCC(C)c1ccc(O)c(NC(=O)c2ncn[nH]2)c1 (stereo unspecified) | -53% | -7% | 10% | 3.3µM*
CCC(C)C(NC(=O)C1CCC(C)CC1)C(=O)NC1CCN(Cc2ccccc2)CC1 (stereo unspecified) | -4% | 1% | 20% | ?
CC1C(=NO)C(C)C(c2ccc(N(C)C)cc2)NC1c1ccc(N(C)C)cc1 (stereo unspecified) | -8% | -1% | ? | 1.9µM*
C#CCOCCOCCOCCNc1nc(N2CCOCC2)nc(N2CCN(C(=O)[C@H]([C@@H](C)CC)n3cc([C@@H](N)Cc4ccc(O)cc4)nn3)CC2)n1 | -1% | -1% | 1.5µM* | ?
Cc1ccc(S(=O)(=O)c2c(N)n(CCCN(C)C)c3nc4ccccc4nc23)cc1 | -9% | 0% | ? | ?
COc1ccc(NC(=O)COC(=O)c2ccc(-n3cnnn3)cc2)c([N+](=O)[O-])c1 | nt | -12% | -5% | 31%
CN1CCc2nc3sc(C#N)c(N)c3c(-c3cccs3)c2C1 | 4% | -4% | 13µM* | nt
Cc1cccc2cc(CN(C(=O)c3cnccn3)C3CCCCC3)c(Cl)nc12 | -7% | -9% | 4.1µM* | ?
COc1cccc(/C=N/n2c(-c3ccco3)nc3ccccc3c2=O)c1OC | 11% | 11% | 45% | 64%
COc1ccc(-c2ccccc2)cc1NCc1ccccc1C | -6% | -2% | 68% | ?
SMILES | NS1 inh | SARS PLpro yeast | Pf growth 48h | Pf growth 96h
COc1ccc(C)cc1NC(=O)C(=O)c1cn(CC(=O)N2CCCC2)c2ccccc12 | 30% | -4% | ? | 8.3µM*
O=C(Nc1ccc(N2CCOCC2)cc1)C1CC(=O)N(c2ccccc2)C1 (stereo unspecified) | 1% | -1% | 7% | 50%
Cc1cccc(Nc2nc(N)nc(CN3CCN(Cc4ccc5c(c4)OCO5)CC3)n2)c1 | -14% | -3% | ? | 13µM*
O=C(CCl)N1CCN(S(=O)(=O)c2ccc3c(c2)CCC3)CC1 | nt | 1% | 2.3µM* | ?
COc1ccc(C(=O)Nc2cccc3cccnc23)cc1OC | -35% | -5% | nt | -13%
COc1ccc(N2CCN(C(=O)C3CCC(Cn4c(=S)[nH]c5ccccc5c4=O)CC3)CC2)cc1 (stereo unspecified) | -21% | -4% | ? | 15%
CC(C)[C@H](NC(=O)N1c2ccccc2NC(=O)[C@@H]1C(C)C)C(=O)N1CCC(C(=O)O)CC1 | 22% | 10% | 14% | -1%
Cc1cc(OCC(=O)NNC(=O)c2cnccn2)cc(C)c1Cl | -23% | 16% | ? | 12µM*
Nc1ccc2ccc3cccc[n+]3c2c1 | -36% | -7% | 0.41µM* | ?
CCCNC(=O)C(Cc1ccc(I)cc1)NC(=O)C1CC1 (stereo unspecified) | nt | 0% | -3% | -44%
O=C(COC(=O)CCC1CCCC1)Nc1ccc(Cl)cc1F | -5% | 2% | 4% | 27%
O=C(CCN1CCOCC1)Nc1ccc2c(c1)CCC2 | -12% | -3% | 20% | 3.7µM*
Cc1onc(-c2c(Cl)cccc2Cl)c1NC(=O)NC1CCSC1 (stereo unspecified) | 0% | 0% | -2% | 11%
COc1cccc(C2C(C(=O)c3sc(C)nc3C)=C(O)C(=O)N2CCN(C)C)c1OC (stereo unspecified) | 8.9µM* | -3% | 4% | -19%
CCN1C(=O)[C@@H]2[C@@H](c3ccc(-c4cccc(Cl)c4)c(OC)c3)N3CCCC[C@@]3(C(=O)OC)[C@@H]2C1=O | nt | 1% | 10µM* | 3.7µM*
CCOC(=O)c1cnc2ccccc2c1Nc1ccc2c(c1)OCCO2 | -20% | 14% | 4.1µM* | -1%
Cc1ccc(NCC(=O)Nc2cccc(F)c2)cc1S(=O)(=O)N1CCCCCC1 | -1% | -2% | 0.26µM* | 0.21µM*
CN(C)CCCn1c(=O)n(Cc2ccco2)c(=O)c2c3c(sc21)CCCCC3 | 3% | 1% | ? | 12µM*
CSCC[C@H](NS(=O)(=O)c1ccc(C)cc1)C(=O)N1CCC(C(=O)N[C@@H](Cc2ccc(O)cc2)C(=O)O)CC1 | 0% | -6% | 13% | 3%
Cc1nc2nc(NC(=O)c3ccco3)nn2c(C)c1Cl | 11% | -1% | 117% | -18%
Cc1cc(CN2CCCCC2)c(O)c(CN2CCCCC2)c1 | -5% | nt | nt | nt
O=C(CNC(=S)N(CCCN1CCOCC1)Cc1cccs1)NCc1ccccc1Cl | -9% | 0% | ? | 41%
CC1(C)CC(NC(=O)c2cc(S(=O)(=O)N3CCOCC3)c(Cl)cc2Cl)CC(C)(C)N1 | nt | 2% | -8% | ?
Cc1cccc(C(=O)n2cnnc2N)c1 | 5% | 1% | 10µM* | -49%
CC(C)CCN(CCC(C)C)CC(O)Cn1c2ccccc2c(=O)c2ccccc21 (stereo unspecified) | -7% | 0% | 1.7µM* | ?
CN1CCC[C@@H]1c1cccnc1 | nt | nt | -6% | 15µM*
